Screen size: about 2,400 compounds; about 580 (24%) were called active. Not all results are given here. Unmarked numbers belong to inactive results.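 Rule for the calls: active = activity change at or above the mean plus 3 SD of buffer wells without dofetilide, per plate; inactive = the rest.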
The molecules below were run against Potassium voltage-gated channel subfamily KQT member 2 (Rattus norvegicus) (UniProt O88943) (assay: KCNQ2 potentiation in CHO cells – cell-based, FluxOR thallium flux, counter-screen for hERG block protector project, confirmation (AID 1942;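 note: normalized value minus buffer-control mean plus three SD of buffer wells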)). Settings: FluxOR thallium flux fluorescence, at 10 µM, active compounds read high.
Sequence of Potassium voltage-gated channel subfamily KQT member 2 (Rattus norvegicus) (O88943 whole entry, looked up): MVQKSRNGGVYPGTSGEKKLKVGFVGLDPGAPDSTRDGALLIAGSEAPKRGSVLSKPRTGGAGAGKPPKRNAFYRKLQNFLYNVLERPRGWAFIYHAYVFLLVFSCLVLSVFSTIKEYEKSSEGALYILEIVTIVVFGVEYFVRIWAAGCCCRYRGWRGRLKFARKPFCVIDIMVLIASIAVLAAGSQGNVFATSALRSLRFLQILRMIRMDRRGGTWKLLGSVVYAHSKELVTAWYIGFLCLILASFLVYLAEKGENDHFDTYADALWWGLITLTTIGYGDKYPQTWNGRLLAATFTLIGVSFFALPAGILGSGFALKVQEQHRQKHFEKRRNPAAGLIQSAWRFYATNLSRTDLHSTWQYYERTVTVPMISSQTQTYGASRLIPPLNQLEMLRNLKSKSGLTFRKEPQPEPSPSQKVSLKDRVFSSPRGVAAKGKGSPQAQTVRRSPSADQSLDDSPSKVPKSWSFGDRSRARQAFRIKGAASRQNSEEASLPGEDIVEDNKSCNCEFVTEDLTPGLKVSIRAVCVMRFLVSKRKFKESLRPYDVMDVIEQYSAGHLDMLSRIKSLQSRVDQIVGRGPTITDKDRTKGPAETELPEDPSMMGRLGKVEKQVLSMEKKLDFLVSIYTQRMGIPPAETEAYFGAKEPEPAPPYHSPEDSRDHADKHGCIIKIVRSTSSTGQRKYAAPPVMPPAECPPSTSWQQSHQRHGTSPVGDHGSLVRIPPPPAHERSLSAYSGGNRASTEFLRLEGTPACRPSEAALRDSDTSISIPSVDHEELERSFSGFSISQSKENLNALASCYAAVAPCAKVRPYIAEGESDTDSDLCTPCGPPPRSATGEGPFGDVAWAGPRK

Structure (SMILES)	activity change, less the hit threshold
O=C(c1cccs1)N1CCN(C23CC4CC(CC(C4)C2)C3)CC1	-10.7%
O=c1oc2ccccc2c(NC2CCCCC2)c1NS(=O)(=O)c1ccc(Cl)cc1	-14.5%
O=C(C1CC1)N1N=C(c2ccccc2)CC1(O)C(F)(F)C(F)(F)F (configuration not stated)	-22.1%
Nc1cc(N)nc(SCc2cc(=O)oc3cc4c(cc23)CCC4)n1	-20.8%
O=C(NC(=S)NCc1ccccc1)c1cccs1	5.6% (active)
CCC(C)Sc1nc2c([nH]c3ccccc32)c(=O)n1C (configuration not stated)	-19.6%
CN(C)C(=O)c1cc(C(=O)c2ccc(Cl)cc2Cl)c[nH]1	-14.9%
CCc1ccc(/C=C/C(=O)C2C(=O)c3ccccc3C2=O)cc1	37.2% (active)
CCCCSc1nnc(CCC)n1N	-8.4%
Cc1ccnc(SCCn2c(N3CC(C)OC(C)C3)nc3c2c(=O)n(C)c(=O)n3C)n1 (configuration not stated)	-16.5%
Cc1cc(NC(=O)CSc2ccc3nnc(-c4cccs4)n3n2)no1	-20.2%
COc1ccc(-n2c(SCc3ccccn3)nc3c(c2=O)SCC3)cc1OC	-2.7%
O=C(O)c1ccc(N=NNc2cccc([N+](=O)[O-])c2)cc1	2.2% (active)
Nc1ncnc(NC2CCS(=O)(=O)C2)c1[N+](=O)[O-] (configuration not stated)	-11.2%
COc1ccc(-c2nn(-c3ccccc3)cc2C(=O)Nc2cccc(C(=O)O)c2)cc1[N+](=O)[O-]	-18.7%
COc1ccc(CCNC(=O)Cn2c(=O)n(-c3ccc(F)cc3)c(=O)c3sccc32)cc1OC	-19.4%
Oc1c(Br)cc(Br)cc1C=Nc1ccc2c(c1)OCCO2	-1.5%
CC1Cc2ccccc2N1C(=S)NC(=O)c1ccco1 (configuration not stated)	-3.3%
CCOCCOCN(C#N)c1nc(OC)nc(N(C)C)n1	-20.4%
CC(C)C(=O)N(c1ccc(F)cc1)C1C=CS(=O)(=O)C1 (configuration not stated)	-12.6%
Cc1nn(C)cc1C(=O)Nc1ccc2c(c1)OCCO2	-19.7%
COc1ccc2c(c1)O[C@@H](c1cccc(C(F)(F)F)c1)[C@H](OC(=O)NCCc1ccc(OC)c(OC)c1)C2=O	-11%
Cc1ccc2nsnc2c1S(=O)(=O)Nc1cccc2nsnc12	3.5% (active)
Cc1cccc(NC(=O)CCNC(=O)c2ccco2)c1C	-12.3%
CCOC(=O)C1CCCCN1Cc1ccc(F)cc1 (configuration not stated)	4.5% (active)
C/C(=C\C(=O)c1ccccc1)NNC(=O)c1ccc(Cl)cc1	-3.2%

Structure (SMILES)	activity change, less the hit threshold
COc1cc(CNn2nnnc2N)ccc1OCC(=O)NC(C)(C)C	-20%
Cc1ccc2c(CN3CCOCC3)cc(=O)oc2c1	-5.1%
CCn1c(=S)[nH]c2sc3c(c2c1=O)CCCC3	49.6% (active)
CCOC(=S)NC(=O)c1sc2ccccc2c1Cl	51.3% (active)
COc1cccc(/C=C2/C(=O)NN(c3ccc(C)c(C)c3)C2=O)c1	-18%
CCCCN1C(=O)/C(=C2/Sc3ccc(Cl)cc3N2CC)SC1=S	-27.6%
Cc1cc(C(F)(F)F)c2sc(N)nc2n1	-4.4%
CCN(CC)S(=O)(=O)c1cc(OC)ccc1N=Nc1ccc(O)c2ncccc12	44.8% (active)
Cc1ccccc1NC(=O)C(=O)NNC(=O)COc1ccc2ccccc2c1	33.6% (active)
COc1ccc(C(=O)NC(=S)N(C)C2CCCCC2)cc1Br	0.5% (active)
COc1cc2c(cc1OC)C(c1ccc([N+](=O)[O-])cc1)N(C(C)=O)CC2 (configuration not stated)	-27%
O=c1cc(-c2c(F)c(F)c(F)c(F)c2F)oc2ccccc12	12.2% (active)
COc1ccc(NC(=O)c2onc(C)c2Cl)cc1	-22.4%
CCc1nnc(NC(=O)c2cccc(S(=O)(=O)N3CCN(c4ccccc4)CC3)c2)s1	-21.2%
Cc1ccc(S(=O)(=O)N(C)C)cc1NC(=S)NC(C)CCCC(C)C (configuration not stated)	-25.5%
COc1ccc(N2CCN(C(=O)c3ccc(-c4ccccc4)cc3)CC2)cc1	-20%
Cc1nn(-c2cccc(C(F)(F)F)c2)c(Cl)c1/C=N/Nc1cccc(C(=O)O)c1	17.9% (active)
Cc1cc(=O)[nH]c(N/N=C2/CCCC/C2=C\c2ccccc2)n1	-11.4%
CCOC(=O)C(=CNc1cc(C)ccc1[N+](=O)[O-])C(=O)OCC	-8.6%
CCCCn1c(-c2csc(C(C)C)c2)n[nH]c1=S	6.8% (active)
O=C(C[n+]1ccccc1)N/N=C/c1ccc(Cl)c(Cl)c1	-28.9%
Cn1ncc2c(O/N=C(\N)c3ccc(C(F)(F)F)cc3)ncnc21	-7.2%
Cn1nnnc1SCC(=O)Nc1ccccn1	-5.9%
C=CCn1c(=S)[nH]c2scc(-c3cccs3)c2c1=O	93.7% (active)
CCC(C)c1ccccc1NC(=S)NC(=O)c1ccco1 (configuration not stated)	60.2% (active)
COc1cccc(OC)c1C(=O)NC(=S)N1CCN(c2ccc(C(F)(F)F)cc2[N+](=O)[O-])CC1	-33.8%

Structure (SMILES)	activity change, less the hit threshold
CCCCc1c(O)nc(SCC(=O)N2CCOCC2)[nH]c1=O	-9.9%
O=C(O)CCSc1ncnc2sc(-c3ccccc3)cc12	22.1% (active)
CCOC(=O)C1=NN(C(=O)c2ccc(OC)cc2)C(O)(c2ccc(Cl)cc2)C1 (configuration not stated)	71.1% (active)
CCOC(=O)C(=CNc1cc(C)ccn1)C(=O)OCC	-11.3%
O=C(NCCOC(=O)c1ccc([N+](=O)[O-])cc1)c1cccnc1	-12.2%
Cc1nc(-c2ccccc2)cn(O)c1=O	-1%
COc1cccc(C(=O)/C=C/Nc2ccc(S(=O)(=O)Nc3cnc4ccccc4n3)cc2)c1	-20.6%
COc1cccc(/C=N/Nc2nc3ccccc3[nH]2)c1O	-3.2%
O=C(O)c1ccccc1P(=O)(c1ccccc1)c1ccccc1	-16.8%
Cc1cc(=O)oc2c3c(cc(OCC(=O)N[C@@H](Cc4ccccc4)C(=O)O)c12)OC(C)(C)CC3	-6.7%
COc1ccccc1CC(=O)Nc1ccc(OC)c(OC)c1	-12.4%
CCn1nnnc1SCC(=O)N1c2ccccc2Sc2ccccc21	-16.2%
COC(=O)c1c(NC(=S)Nc2ccc(F)cc2[N+](=O)[O-])sc2c1CCCCC2	1.5% (active)
S=c1[nH]c(-c2ccccc2)cn1/N=C/c1cccc2ccccc12	-7.9%
CC(C)C(=O)Nc1cccc(C(=O)Nc2ccccc2C(=O)O)c1	-17.8%
Cc1cc(C)c2nc(NC(=O)CN3C(=O)NC4(CCCC4)C3=O)sc2c1	-9%
CC1=NN(C(=O)c2cc(C)nn2C)C(O)(C(F)(F)F)C1 (configuration not stated)	-11.2%
CCOc1ccc2[nH]c(=O)c(CN(Cc3ccc(C)cc3)C(=O)N3CCCC3)cc2c1	-12.4%
CCCCOc1ccc(-c2c(C#N)c(N)[nH]c(=S)c2C#N)cc1	-10.1%
Cc1cc(C)c(S(=O)(=O)Nc2cccc(-n3cnnn3)c2)c(C)c1	-20.5%
NC(=O)Cn1nnc(-c2ccc(CN3CCCCC3)cc2)n1	-14.8%
O=C(NC(=S)Nc1ccccc1)c1csnn1	81.6% (active)
Cc1cc(NC(=O)CCCn2cnc([N+](=O)[O-])n2)no1	-14.3%
Cc1ccc2nc(SCC(=O)N3CCCCCC3)nc(=O)n2c1	-23.7%
CCOC(=O)c1c(NS(C)(=O)=O)sc2c1CCC(C)C2 (configuration not stated)	26.3% (active)
S=C(N/N=C/c1cccc2ccccc12)Nc1cccc(Cl)c1	-17.2%

Structure (SMILES)	activity change, less the hit threshold
Fc1ccc2c(c1)C(c1ccncc1)=NNC(c1cccnc1)=N2	-6.5%
Nc1cc(-c2ccc(Br)cc2)[nH]n1	-23.7%
CC(C)C(=O)Nc1ccc(NC(=O)CCc2ccccc2)cn1	-23.2%
Fc1cccc2sc(Nc3nnc(-c4ccccc4)o3)nc12	79.5% (active)
CC(C)C(O)(C#CCN1CCCC1)c1ccccc1 (configuration not stated)	-11.8%
S=c1nc(Cc2ccc(Cl)cc2)[nH]c2ccccc12	28.2% (active)
CCCN1CCC(NC(=O)CC2C(=O)NCCN2Cc2cccc(OC)c2)CC1 (configuration not stated)	-17.9%
COc1ccc(CCNC(=O)C2CCCN(S(C)(=O)=O)C2)cc1 (configuration not stated)	-23.4%
COc1ccc(-c2ccc(/C=N/NC(=O)c3cccnc3)o2)c([N+](=O)[O-])c1	-11.4%
COc1ccc(NC(=O)C(=O)NNC(=O)c2cccs2)c(OC)c1	30.8% (active)
CCOC(=O)NC(=O)/C(C#N)=N\Nc1ccc(Cl)cc1	-17.6%
C/C=C(\C)CN1CCN(c2cccc(C)c2C)CC1	-16.9%
O=C(O)Cc1ccc(NC(=O)C2CC=CCC2C(=O)O)cc1 (configuration not stated)	-17.7%
CCOC(=O)N1CCN(C(=O)COC(=O)c2cc(Cl)c(O)c(Cl)c2)CC1	-13.4%
Cc1cc(C(=O)NNC(=O)c2cccs2)nn1C(C)(C)C	-14.9%
O=C(NC1CCCC1)C(c1ccncc1)N(C(=O)Cn1nnc(-c2ccccc2F)n1)c1cccc(F)c1 (configuration not stated)	-18%
CC(C)(C)c1csc(NNC(=O)c2ccc(Cl)cc2)n1	-7.6%
COc1cccc(C(=O)NNC(=O)C(=O)Nc2ccc(OC)cc2OC)c1	29.6% (active)
C#CCN1C(=O)S/C(=C\c2ccc(-c3ccc(C(=O)O)cc3C)o2)C1=O	-20.3%
COc1ccc(-c2cc(C(=O)Nc3ccccc3SC)no2)cc1	-15.3%
O=C(CCNC(=O)C1CCN(S(=O)(=O)c2ccc(F)cc2)CC1)NCc1ccc(Cl)cc1	-18.1%
CCOC(=O)c1sc(NN=C(C(=O)OC)C(=O)OC)c(C(=O)OCC)c1C	-9.1%
Cc1c(C)c2ccc(OCC(=O)N[C@@H](Cc3ccccc3)C(=O)O)cc2oc1=O	-10%
O=c1c2cc(Br)ccc2nc(-c2cccc(C(F)(F)F)c2)n1O	126% (active)

From PubChem BioAssay AID1942 (Johns Hopkins Ion Channel Center, 2009)
